Broadly, the AC50 is the midpoint of the concentration-response curve, whichever way the signal moves.

Structures are written as SMILES. Several values for one entry are separate records, joined by “and”; a condition that tells them apart may be missing. Equal values may be shown once. Results filed as inconclusive are left out. Activity calls are given as the source filed them. The calls were made as follows, unless noted: active = hit-call score of the fitted dose curve at least 0.9, where 1 is the maximum; inconclusive = response in the unintended direction; inactive = score below 0.9.

The text below walks through data of PubChem BioAssay (EPA / NIEHS).

Read-out in experiment [1]: alkyl and aryl transferase (GSTA2), GSTA2 (gene 2939)
Nature of the experiment: CLD_GSTA2_6hr: CellzDirect (CLD) Gene Expression Assay for alkyl and aryl transferase (GSTA2) at 6 hours (AID 2283666). In short, it runs like this: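 Primary human hepatocytes from two donor preparations were dosed daily with fresh compound at multiple concentrations, 0.2% DMSO vehicle. GSTA2 mRNA was measured at 6 hours by qNPA chemiluminescence; induction fitted relative to DMSO, with cytotoxicity flagged morphologically.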

Read-out in experiment [2]: sulfotransferase (SULT2A), SULT2A1 (gene 6822)
Nature of the experiment: CLD_SULT2A_6hr: CellzDirect (CLD) Gene Expression Assay for sulfotransferase (SULT2A) at 6 hours (AID 2283669).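 Also: hits raise transcript level above the DMSO vehicle baseline.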 In short, it runs like this: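 Primary human hepatocytes from two donor preparations were dosed daily with chemicals or 0.2% DMSO and harvested at 6 h. Transcript induction read by qNPA chemiluminescence, fitted for gain of signal relative to DMSO; morphology-based cytotoxicity annotated.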

The nature of experiment [3]: CLD_ACTIN_24hr: CellzDirect (CLD) Gene Expression Assay for Baseline Control (Actin) at 24 hours (AID 2283670). In short, it runs like this:
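Primary human hepatocytes dosed over multiple concentrations with 0.2% DMSO vehicle; actin mRNA measured at 24 h by qNPA chemiluminescence. Background control endpoint, fitted as gain of signal versus DMSO.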

Read-out in experiment [4]: glucuronosyltransferase (UGT1A1), UGT1A1 (gene 54658)
Nature of the experiment: CLD_UGT1A1_6hr: CellzDirect (CLD) Gene Expression Assay for glucuronosyltransferase (UGT1A1) at 6 hours (AID 2283672). In short, it runs like this:
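Primary human hepatocytes from two donor preparations, dosed with fresh solutions in 0.2% DMSO, harvested at 6 h. UGT1A1 mRNA measured by qNPA chemiluminescence; induction fitted upward versus DMSO.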

The nature of experiment [5]: CLD_ACTIN_6hr: CellzDirect (CLD) Gene Expression Assay for Baseline Control (Actin) at 6 hours (AID 2283676).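 Also: active means increased actin mRNA relative to DMSO vehicle.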 In short, it runs like this:
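Primary human hepatocytes dosed with fresh chemical solutions (vehicle 0.2% DMSO), harvested at 6 h. Actin mRNA quantified by quantitative nuclease protection assay with chemiluminescent read-out, as background control relative to DMSO.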

Read-out in experiment [6]: Cytochrome P450 2B6 (Homo sapiens) (UniProt P20813)
Nature of the experiment: CLD_CYP2B6_6hr: CellzDirect (CLD) Gene Expression Assay for xenobiotic metabolism (CYP2B6) at 6 hours (AID 2283677).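 Also: actives raise CYP2B6 transcript above DMSO baseline so AC50 marks an inducer.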 In short, it runs like this:
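Primary human hepatocytes dosed with chemicals at multiple concentrations, vehicle 0.2% DMSO; CYP2B6 mRNA induction measured 6 h after dosing by quantitative nuclease protection assay with chemiluminescence, gain of signal fitted relative to DMSO.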

A short description of experiment [7]: CCTE_Padilla_ZF_144hpf_TERATOSCORE: (Legacy) CCTE's 144 Hour Post-fertilization zebrafish Assay Teratoscore, Padilla Lab (AID 2283679; active = hit-call score of the fitted dose curve at least 0.9, where 1 is the maximum; inactive = score below 0.9;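 as to AC50: zebrafish embryos with chorions exposed by immersion from 6-8 hpf to 5 dpf with daily renewal; teratogenicity score from eye scoring of death hatching and malformations at 144 hpf; higher score means more developmental defects relative to DMSO baseline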). In short, it runs like this:
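Larvae scored by eye at 144 hpf for death, hatching and malformations after a day in clean Hanks'. Before that, daily-renewed exposure at 80 uM (0.4% DMSO, 26C) from roughly 6-8 hpf through 5 dpf, 4 embryos per chemical.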

Read-out in experiment [8]: Cytochrome P450 3A4 (Homo sapiens) (UniProt P08684)
Nature of the experiment: CLD_CYP3A4_6hr: CellzDirect (CLD) Gene Expression Assay for xenobiotic metabolism (CYP3A4) at 6 hours (AID 2283680). In short, it runs like this:
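Primary human hepatocytes (two donor preparations) dosed; CYP3A4 mRNA harvested at 6 h and quantified by qNPA chemiluminescence. Gain of signal fitted against 0.2% DMSO vehicle; cytotoxicity flagged by phase-contrast morphology.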

Read-out in experiment [9]: Glyceraldehyde-3-phosphate dehydrogenase (Homo sapiens) (UniProt P04406)
Nature of the experiment: CLD_GAPDH_6hr: CellzDirect (CLD) Gene Expression Assay for Baseline Control (Glyceraldehyde 3-phosphate dehydrogenase) at 6 hours (AID 2283681).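 Also: active means increased signal relative to DMSO vehicle.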 In short, it runs like this:
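Primary human hepatocytes from two donor preparations, dosed at multiple concentrations with 0.2% DMSO vehicle; GAPDH mRNA measured 6 h after dosing by chemiluminescent quantitative nuclease protection assay (qNPA) on denatured lysates. Serves as background control; cytotoxicity annotated by morphology.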

Read-out in experiment [10]: HMG-CoA synthase (HMGCS2), HMGCS2 (gene 3158)
Nature of the experiment: CLD_HMGCS2_6hr: CellzDirect (CLD) Gene Expression Assay for HMG-CoA synthase (HMGCS2) at 6 hours (AID 2283682).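 Also: actives raise HMGCS2 transcript above the 0.2% DMSO vehicle baseline.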 In short, it runs like this: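 Primary human hepatocytes dosed daily with fresh chemical, 0.2% DMSO vehicle; HMGCS2 mRNA measured at 6 h by qNPA chemiluminescence. Gain of signal fitted against DMSO; cytotoxicity flagged from phase-contrast morphology.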

Read-out in experiment [11]: xenobiotic metabolism (CYP1A2), CYP1A2 (gene 1544)
Nature of the experiment: CLD_CYP1A2_24hr: CellzDirect (CLD) Gene Expression Assay for xenobiotic metabolism (CYP1A2) at 24 hours (AID 2283683). In short, it runs like this: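 Primary human hepatocytes from two donor preparations dosed daily with multiple concentrations of chemical, 0.2% DMSO vehicle. CYP1A2 mRNA at 24 h quantified by qNPA chemiluminescence; gain of signal analyzed relative to DMSO. Cytotoxicity flagged by phase-contrast morphology.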

Read-out in experiment [12]: ABC Transporter (ABCB1), ABCB1 (gene 5243)
Nature of the experiment: CLD_ABCB1_24hr: CellzDirect (CLD) Gene Expression Assay for ABC Transporter (ABCB1) at 24 hours (AID 2283684). In short, it runs like this: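 Primary human hepatocytes, two donor preparations, dosed daily with fresh solutions; vehicle 0.2% DMSO; harvested at 24 h. ABCB1 mRNA measured by quantitative nuclease protection assay (chemiluminescence); morphology-based cytotoxicity annotated.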

A short description of experiment [13]: Tanguay_ZF_120hpf_TR_legacy: (Legacy) Oregon State University Tanguay Lab 120 Hour Post-fertilization zebrafish Assay for Touch Response (AID 2283667). In short, it runs like this:
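5D WT embryos; static exposure to 120 hpf, 28C, sealed/dark; DMSO 0.64% v/v final. TR scored present/absent; dead embryos excluded. Pos ctrl 5uM trimethyltin chloride.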

Cytochrome P450 3A4 (Homo sapiens), sequence (P08684 whole entry, looked up): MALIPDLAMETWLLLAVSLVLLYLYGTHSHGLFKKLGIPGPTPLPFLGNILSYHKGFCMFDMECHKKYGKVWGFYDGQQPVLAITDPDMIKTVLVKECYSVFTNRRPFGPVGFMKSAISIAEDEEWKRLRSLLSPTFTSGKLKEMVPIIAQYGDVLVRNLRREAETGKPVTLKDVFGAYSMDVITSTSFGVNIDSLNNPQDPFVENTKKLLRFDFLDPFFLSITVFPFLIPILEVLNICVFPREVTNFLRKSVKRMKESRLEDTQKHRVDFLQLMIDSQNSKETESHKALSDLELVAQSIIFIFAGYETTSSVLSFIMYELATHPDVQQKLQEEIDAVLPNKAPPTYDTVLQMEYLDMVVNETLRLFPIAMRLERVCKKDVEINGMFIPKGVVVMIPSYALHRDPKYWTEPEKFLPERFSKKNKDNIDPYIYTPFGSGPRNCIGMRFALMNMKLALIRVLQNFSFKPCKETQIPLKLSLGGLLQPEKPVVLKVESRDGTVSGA
Glyceraldehyde-3-phosphate dehydrogenase (Homo sapiens), sequence (P04406 whole entry, looked up): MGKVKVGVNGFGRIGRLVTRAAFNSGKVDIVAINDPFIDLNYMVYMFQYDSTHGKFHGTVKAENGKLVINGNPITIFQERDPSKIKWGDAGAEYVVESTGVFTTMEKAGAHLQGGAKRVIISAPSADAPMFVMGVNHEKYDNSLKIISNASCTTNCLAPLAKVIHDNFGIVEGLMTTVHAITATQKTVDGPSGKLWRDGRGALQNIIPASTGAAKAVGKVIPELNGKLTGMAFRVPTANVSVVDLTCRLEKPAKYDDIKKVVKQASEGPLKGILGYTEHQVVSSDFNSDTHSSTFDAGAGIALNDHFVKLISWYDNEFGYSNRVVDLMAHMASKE

Consider `CN(C)c1nc(=O)n(C2CCCCC2)c(=O)n1C`, for which the compound was called inactive in experiment [1], in experiment [2], in experiment [3], in experiment [4], in [5] and in [6]. The call in experiment [7], in experiment [8], in [9], in [10], in experiment [11] and in experiment [12] was inactive.
As for `O=C(O)C(F)(F)C(F)(F)C(F)(F)C(F)(F)C(F)(F)F`, the call in experiment [13] was inactive.
Regarding `CCOP(=S)(OCC)SCSC(C)(C)C`, in experiment [13], the result was inactive. In addition, the AC50 in experiment [7] is 56.3 µM (active).
Turning to `O=S(=O)(O)C(F)(F)C(F)(F)C(F)(F)C(F)(F)C(F)(F)C(F)(F)F`, the AC50 is 25.9 µM (active) in [13] and 123 µM (active) in experiment [7].
For the compound `O=NN(c1ccccc1)c1ccccc1`, the compound was classed as inactive in experiment [13]. The AC50 in experiment [7] is 53.4 µM (active).
With `CO/C=C(/C(=O)OC)c1ccccc1COc1cccc(C(F)(F)F)n1`, the AC50 in [13] was 13.2 µM (active); in experiment [7], 0.168 µM (active).
As to `CCC(C)c1cc([N+](=O)[O-])cc([N+](=O)[O-])c1O` (stereo unspecified), the compound was called inactive in [13]. Besides, the AC50 in [7] was 0.167 µM (active).
As for `C1CC2OC2CC1C1CO1` (stereo unspecified), in experiment [7], the AC50 was 77.8 µM (active).
Regarding `CCC(=O)O[C@H]1CC[C@H]2[C@@H]3CCC4=CC(=O)CC[C@]4(C)[C@H]3CC[C@]12C`, the call in experiment [13] was inactive. In addition, the AC50 in [7] is 79.4 µM (active).
For `CCC(C)(c1ccc(O)cc1)c1ccc(O)cc1`, the AC50 in experiment [13] was 42.4 µM (active); in experiment [7], 15.5 µM (active) and 1.34 µM (active).
Turning to `Cc1cc2c3c(c1)C(c1ccccc1)=N[C@@H](NC(=O)c1ccncc1)C(=O)N3CC2`, the outcome in [13] was inactive. In experiment [7], the AC50 was 54.4 µM (active).
Regarding `CN(C)CCO`, the compound was called inactive in [13] and in experiment [7].
Turning to `CCCCCCCCCC[N+](C)(C)CCCCCCCCCC`, the outcome in [13] was inactive. In [7], the AC50 is 4.53 µM (active).
In the case of `CC#Cc1cc(C)nc(Nc2ccccc2)n1`, the AC50 in [7] was 33.4 µM (active).
With `Oc1ccc(Cl)cc1Cl`, the call in experiment [13] was inactive. Further, the AC50 in [7] was 56.6 µM (active).
In the same order, the values of `ClC(Cl)=C(c1ccc(Cl)cc1)c1ccc(Cl)cc1` are “inactive” and 8.32 µM (active).
In the same order, the values of `NS(=O)(=O)C(F)(F)C(F)(F)C(F)(F)C(F)(F)C(F)(F)C(F)(F)C(F)(F)C(F)(F)F` are “inactive” and 0.45 µM (active).
